97 compounds from PubChem BioAssay AID1347416 (National Center for Advancing Translational Sciences (NCATS), 2020) can be followed below.

Molecules are shown by their SMILES. Out of some 4,100 compounds screened, about 1,600 (39%) were called active. Another 25% or so got no clear call; they are omitted. Calls follow the shape of the dose curve; as a rule, active = well fitted inhibition curve with a large enough effect; inconclusive = small, poorly fitted or top-dose-only effect; inactive = no such curve, though single readings can be large or run the other way. The list shows a part of the results.
Potency is read from the fitted curve at half-maximal effect.

This assay in a line: qHTS Validation assay for Inhibitors of Plasmodium falciparum Dd2 growth in vitro. Also: nearly all actives have a fitted effect of over 70% in size. To be noted: P. falciparum Dd2 in RBCs, SYBR Green growth, 72 h; series mostly up to 28.7 µM. An outline of the steps: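 P. falciparum Dd2-infected red blood cells (2.5% hematocrit, 0.3% parasitemia) grown 72 h at 37 °C under 5% O2 with compounds in a titration, 29 uM to 0.5 nM final. Growth read as SYBR Green-1 fluorescence after ~16 h lysis; artesunate 300 nM as positive control.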
Turning to `O=C(CN(C(=O)c1cccc([N+](=O)[O-])c1)C1CCCCC1)Nc1ccc(Cl)c([N+](=O)[O-])c1`, the Potency was 13.3 µM (active).
As for `O=C([C@@H]1C[C@H](Oc2ccccc2)CN1C(=O)c1cc2ccccc2[nH]1)N1CCCC1`, the Potency entry was “inactive”.
As to `CCC(=O)N(C1=C(NC(C)C)C(=O)c2ccccc2C1=O)C(C)C`, the Potency was 2.37 µM (active).
Consider `COc1ccc(S(=O)(=O)N2CCC(CC(=O)NCc3ccccc3)C2)cc1` (configuration not stated), for which the Potency result was “inactive”.
Regarding `Cc1cccc(-c2cc(C3CCN(S(=O)(=O)c4cccc(C#N)c4)CC3)[nH]n2)c1`, the Potency was 15 µM (active).
Take `CCOC(=O)c1cn(CC)c2c(ccc3ccccc32)c1=O`: the Potency entry is “inactive”.
For the compound `O=c1c(-c2ccccc2)n[nH]c2ccccc12`, the Potency result is “inactive”.
For the compound `CCOc1ccc(NC(=O)c2cc3ccccc3cc2O)cc1`, the Potency was 5.31 µM (active).
For `O=C1NC(=S)S/C1=C\C=C\c1ccc([N+](=O)[O-])o1`, the Potency was 5.31 µM (active).
With `COc1ccc(NC(=O)C(c2ccc(Cl)cc2)C(C)C)cn1` (configuration not stated), the Potency is 1.88 µM (active).
`CCN(CC)C(=O)c1sc(NC(=O)C(C)Sc2nc(-c3ccccc3)cc(C(F)(F)F)n2)c(C(=O)OC)c1C` (configuration not stated): the Potency was 0.596 µM (active).
The same measure for `CCCNC(=O)N1CCC(N2C(=O)[C@H](OCCOC)[C@@H]2c2ccncc2)CC1`: “inactive”.
On to `O=C(c1ccccc1F)N1CCCCCC1c1nnc(-c2ccccc2)o1` (configuration not stated), for which the Potency result was “inactive”.
Regarding `COc1cccc(NC(=O)[C@@H]2C[C@H](c3cccc(C(F)(F)F)c3)N(Cc3cnn(C)c3)C2)c1`, the Potency result is “inactive”.
On to `CN(C)CCCn1cnc2c(c1=N)C(c1ccccc1)c1ccc3ccccc3c1O2` (configuration not stated), for which the Potency was 3.76 µM (active).
Consider `O=C1NCCCCCCN(C(=O)c2cnccn2)[C@H]2CCCC[C@@H]12`, for which the Potency result was “inactive”.
In the case of `COc1ccc(-c2cc3c(=O)n(CCNC(=O)c4c(F)cccc4Cl)ccn3n2)cc1`, the Potency result is “inactive”.
As for `CCOc1ccc(CC(=O)N2CCC[C@H]2c2nc(-c3ccc(C)cc3)no2)cc1`, the Potency entry was “inactive”.
The result for `COc1ccc(-c2csc(NC(=O)C(CC(=O)O)N3CCOCC3)n2)cc1` (configuration not stated) reads “inactive”.
Take `CC(=O)N1CCc2cc(S(=O)(=O)NC(Cc3ccccc3)C(=O)Nc3cc(C)cc(C)c3)ccc21` (configuration not stated): the Potency entry was “inactive”.
Turning to `Cc1ccc(Oc2ccc(NC(=O)c3ccco3)cc2)cc1`, the Potency was 10.6 µM (active).
On to `CCN1CCN(c2cc(C)c3cc(NC(=O)c4cc(OC)c(OC)c(OC)c4)ccc3n2)CC1`, for which the Potency is 1.33 µM (active).
On to `CCN(CC)CCCNC(=O)c1ccc2c(c1)N(Cc1c(F)cccc1Cl)C(=O)c1ccccc1S2`, for which the Potency is 0.944 µM (active).
With `COc1ccc(-c2noc(N3CCN(c4ccc(C)cc4)C(C)C3)n2)cc1OC` (configuration not stated), the Potency entry is “inactive”.
As for `Cn1nc(C(=O)NCC(=O)N2CCCCCCNC(=O)CC2c2ccccc2)c2ccccc21` (configuration not stated), the Potency is 2.11 µM (active).
The result for `CN1N=C(C(=O)N2CCc3c([nH]c4ccccc34)C2c2ccccc2Cl)CCC1=O` (configuration not stated) reads 5.31 µM (active); that for `O=C(CCC1CCCC1)N1CC(c2nnc(-c3ccncc3)o2)C2(CCOCC2)C1` (configuration not stated), “inactive”.
`COc1cc(C(=O)NC2CCCc3c2[nH]c2c(Cl)cccc32)cc(OC)c1OC` (configuration not stated): the Potency was 2.11 µM (active).
As for `CCc1nc(CN(C)C(C(=O)O)c2ccc(C(C)(C)C#N)cc2)no1` (configuration not stated), the Potency result is “inactive”.
Regarding `Cc1ccccc1C(=O)N1CCC(c2nn(-c3ccc(Cl)cc3)c(=O)[nH]2)CC1`, the Potency entry is “inactive”.
With `COc1cccc(S(=O)(=O)N2C[C@@H](Oc3ccccc3)C[C@@H]2C(=O)N2CCOCC2)c1`, the Potency result is “inactive”.
The result for `Cc1ccnc2nc(C(=O)Nc3cc(Cl)ccc3N3CCOCC3)nn12` reads 4.73 µM (active).
For the compound `Brc1c(C[n+]2ccccc2)nc2ccccn12`, the Potency entry is “inactive”.
As to `COc1ccc(-n2nc(C)c([C@@H]3C=C[C@@H](NCc4ccc(N(C)C)cc4)C3)c2C)cc1`, the Potency is 4.33 µM (active).
As to `CC(C)Cc1cc(C(=O)Nc2cc(Br)ccc2O)no1`, the Potency was 4.73 µM (active).
The same measure for `Oc1ccccc1CN1CC(CNc2cccnc2)C2(C1)CN(c1ccccc1)C2` (configuration not stated): 10.9 µM (active).
With `COCCN1CCCCCC(O)c2cc(C(=O)NCCc3ccccc3)ccc21` (configuration not stated), the Potency entry was “inactive”.
`Cn1c2ccc(F)cc2c2nnc(SCCN3CCCCC3)nc21`: the Potency is 15 µM (active).
`COc1ccc(C(=O)Nc2ccc([C@H]3OCC(=O)N(C(C)C)[C@@H]3CO)cc2)cc1`: the Potency result was “inactive”.
In the case of `COc1ccc(C(O)(CCC(C)C)C(CN2CCOCC2)c2ccc(Cl)cc2)cc1` (configuration not stated), the Potency was 6.68 µM (active).
In the case of `O=C(NC1CCCN(c2cc(-c3ccccc3)[nH]n2)C1)c1cccc(Cl)c1` (configuration not stated), the Potency entry is “inactive”.
The same measure for `COc1ccc(-c2cc(N3CCCC(NC(=O)c4cccc(F)c4)C3)n[nH]2)cc1` (configuration not stated): “inactive”; for `O=C(Cn1ccn2nc3c(c2c1=O)CCCCC3)NCc1ccccc1Cl`: “inactive”.
Take `CC(Oc1ccc(F)cc1)C(=O)Nc1cc(C(F)(F)F)ccc1-n1cncn1` (configuration not stated): the Potency is 1.68 µM (active).
`COc1cc(NC(=O)Cn2ncc3c(=O)oc4ccccc4c32)cc(OC)c1OC`: the Potency is 2.66 µM (active).
Regarding `Nc1nonc1-n1nnc(C(=O)N/N=C/c2ccc(Br)cc2)c1-c1ccc2c(c1)OCO2`, the Potency was 0.422 µM (active).
In the case of `O=C(Nc1cc(Cl)ccc1O)c1cc2nc(-c3ccc4c(c3)OCO4)cc(C(F)(F)F)n2n1`, the Potency was 2.66 µM (active).
Turning to `Cc1ccc(S(=O)(=O)N(C)CC2CCOCC2)c(C)c1`, the Potency entry was “inactive”.
In the case of `Cc1ccc(C(=O)NCCc2noc(C3CC3)n2)cc1C`, the Potency result was “inactive”.
Take `CCOC(=O)Cn1c(=NC(=O)C2CC2)sc2c(C)cc(C)cc21`: the Potency result is “inactive”.
With `COc1ccc(NC(=O)c2ccc3c(c2)NC(C)(COCC2CC2)CO3)cn1` (configuration not stated), the Potency entry is “inactive”.
Take `CCCN1CCc2[nH]cnc2C12CCN(C(=O)c1ccc(CSC)o1)CC2`: the Potency entry is “inactive”.
As to `COc1cc2ccccc2cc1C(=O)N1CCCC(C(F)(F)F)C1` (configuration not stated), the Potency is 5.31 µM (active).
The same measure for `COc1ccc(NC(=O)N2CCCC(Cn3cnc4cccnc43)C2)cc1Cl` (configuration not stated): “inactive”.
For `CC(C)C[C@H]1NC(=O)[C@@H]2C[C@@H](NC(=O)CS(=O)(=O)c3ccccc3)CCN2C1=O`, the Potency result is “inactive”.
Consider `CC(C)C[C@@]12C(=O)N(c3cccc(Br)c3)C(=O)N1[C@H](c1ccc(F)cc1)[C@@H]1C(=O)N(C3CCCCC3)C(=O)[C@@H]12`, for which the Potency is 7.5 µM (active).
Turning to `COc1cc2c(cc1OC)CN(C(=O)c1ccco1)CC2`, the Potency entry was “inactive”.
`CCc1nc2c(c(-c3ccc(Cl)cc3)n1)CCN(CC1CCCCC1)CC2`: the Potency result was “inactive”.
Turning to `Cn1cccc1CN1CCC(N2CC(OCC3CC3)C23CCCCC3)CC1` (configuration not stated), the Potency is 7.5 µM (active).
For `O=C(N[C@H](c1ccccn1)C1CC(O)C1)c1cc(=O)n(-c2ccccc2)[nH]1` (some centres not stated), the Potency is 9.44 µM (active).
For `CC(=O)Nc1cc[n+](C(C)C(=O)c2ccc(Br)cc2)cc1` (configuration not stated), the Potency result was “inactive”.
The result for `O=C(c1ccc(-c2ncc3cnc(-c4ccccc4)cn23)cc1)N1CCc2cccnc21` reads 17.2 µM (active).
For `CCc1ccc(NC(=O)N2CC(C(=O)N(C)C)C3(CCOCC3)C2)cc1` (configuration not stated), the Potency result is “inactive”.
`Cn1c(=O)oc2cc(S(=O)(=O)CCC(=O)N3CCN(c4ccccc4F)CC3)ccc21`: the Potency entry was “inactive”.
Consider `c1ccc(CCNc2nc(-c3ccccn3)nc3ccccc23)cc1`, for which the Potency was 4.73 µM (active).
The result for `COc1cccc(C(=O)N2CCC3(CC2)CCN(CCc2ccccc2)c2ccccc2O3)c1` reads “inactive”; that for `COc1ccc(CN2CCCC3(CNc4ccccc4[S+](=O)([O-])N3)C2)cc1` (configuration not stated), “inactive”; that for `Cc1ccc2oc(=O)c3cnn(CC(=O)Nc4cccc(C(F)(F)F)c4)c3c2c1`, 2.66 µM (active).
As for `O=C1NC2(CN(Cc3ccc(F)cc3)C2)Oc2ccccc21`, the Potency result is “inactive”.
The same measure for `Cc1cc(O)c(-c2cc(C(=O)Nc3ccc(S(=O)(=O)N4CCOCC4)cc3)[nH]n2)cc1C`: 1.68 µM (active).
As to `CCc1cccc(-n2c(=O)c3cccnc3n2CC(=O)NCc2ccccc2)c1`, the Potency is 1.68 µM (active).
The same measure for `CCOC(=O)Cn1c(=O)c2c(nc(N3CCCCC3)n2C)n(C)c1=O`: “inactive”.
The result for `CCOC(=O)C1=C(C)NC(=S)N(C(C)=O)C1c1ccc(Cl)cc1` (configuration not stated) reads “inactive”; that for `Cc1nccn1CC(O)Cn1c2ccccc2c2ccccc21` (configuration not stated), 8.41 µM (active).
For `Cc1ccccc1OCC(O)CN(Cc1ccccc1O)C1CCCCC1` (configuration not stated), the Potency is 0.119 µM (active).
As for `Cc1nn2c(c1-c1ccccc1[S+](C)(=O)[O-])N(Cc1ccc(C(=O)O)s1)CCC2`, the Potency was 7.69 µM (active).
In the case of `COc1cccc(NC(=O)CN(C)C(=O)c2ccc(-c3ccc(Cl)cc3)o2)c1`, the Potency is 4.22 µM (active).
As to `CCOC(=O)CCCOc1cccn2c(=O)c(-c3cc(C)n(-c4ccc(Cl)cc4)n3)c(C)nc12`, the Potency was 10.6 µM (active).
Turning to `O=C(CSc1nc(-c2ccccc2)no1)N1CCN(c2ccc(F)cc2)CC1`, the Potency is 4.22 µM (active).
As to `CC1Oc2ccc(NC(=O)c3ccc(Cl)c(Cl)c3)cc2CN(Cc2ccccc2F)C1=O` (configuration not stated), the Potency entry is “inactive”.
Turning to `Cc1ccc2c(CC(=O)Nc3ccccc3C(F)(F)F)coc2c1C`, the Potency entry is “inactive”.
For the compound `CN(C)C(=O)c1ccc(OC2CCN(C(=O)c3cccs3)CC2)nc1`, the Potency result is “inactive”.
`O=C(NN1C(=O)C2C(C1=O)C1C=CC2C12CC2)c1cccnc1` (configuration not stated): the Potency entry is “inactive”.
The result for `O=C(O)c1ccc(N/N=C/c2cn(-c3ccccc3)nc2-c2cccs2)cc1` reads 2.66 µM (active); that for `O=C(NCc1ccco1)c1ccc2c(c1)N(Cc1c(F)cccc1Cl)C(=O)c1ccccc1S2`, 13.3 µM (active); that for `CCc1noc(-c2cccn3c(CNC(=O)Cc4ccc(Cl)cc4)nnc23)n1`, “inactive”.
Turning to `CC(C)c1ccc(N2CC(C(=O)NCc3cncn3C3CC3)CC2=O)cc1` (configuration not stated), the Potency result was “inactive”.
For `O=C(COc1ccc(Cl)cc1)N1C[C@@H](CO)[C@H](c2ccccn2)C1`, the Potency result is “inactive”.
Regarding `CCN1CCN(Cc2ccc(NC(=O)c3cc(NC(=O)C(=O)c4c[nH]c5ccccc45)cc(OC)c3)cc2C(F)(F)F)CC1`, the Potency was 0.668 µM (active).
`Cc1nc(CCNC(=O)C2CC2)no1`: the Potency result was “inactive”.
For the compound `CCN(CC)CCOC(=O)c1ccc(NC(=O)c2cc3c(=O)n(CC)c4ccccc4c3s2)cc1`, the Potency is 2.66 µM (active).
With `CN1CCN(c2ccc3ncc(Nc4ccccc4-c4ccccc4)n3n2)CC1`, the Potency is 0.863 µM (active).
On to `COc1ccc(NC(=O)c2c(C)oc3ccc(O)c(CN4CCN(Cc5ccccc5)CC4)c23)cc1`, for which the Potency is 2.66 µM (active).
For `O=C(Nc1ccc(-c2csc(Nc3ccccc3)n2)cc1)c1cc([N+](=O)[O-])cc(C(F)(F)F)c1`, the Potency was 2.11 µM (active).
In the case of `COc1ccc(C(CCN2CCN(c3ccccc3)CC2)c2c(O)cc(OC)cc2OC)cc1` (configuration not stated), the Potency is 0.944 µM (active).
On to `CCCCNC(=O)c1onc(CSc2nc3ccccc3[nH]2)c1C(=O)NCCCC`, for which the Potency was 5.31 µM (active).
As to `O=C(Nc1nnc(SCc2ccc(F)cc2)s1)c1ccccn1`, the Potency was 8.41 µM (active).
